Holding throughout (assay): DAPPL (digital affinity profiling via proximity ligation, sequencing); 10 mM Tris-HCl pH 7.5, 50 mM NaCl, 1 mM DTT, 4% glycerol, room temperature, 30 min; GST-TFs on glutathione beads, 16-mer random dsDNA library, 0.1% formaldehyde crosslink after washing; high values mean tight binding
The target in test [1] is T1, FLI1 (Homo sapiens, UniProt Q01543 1-452).
T1 sequence: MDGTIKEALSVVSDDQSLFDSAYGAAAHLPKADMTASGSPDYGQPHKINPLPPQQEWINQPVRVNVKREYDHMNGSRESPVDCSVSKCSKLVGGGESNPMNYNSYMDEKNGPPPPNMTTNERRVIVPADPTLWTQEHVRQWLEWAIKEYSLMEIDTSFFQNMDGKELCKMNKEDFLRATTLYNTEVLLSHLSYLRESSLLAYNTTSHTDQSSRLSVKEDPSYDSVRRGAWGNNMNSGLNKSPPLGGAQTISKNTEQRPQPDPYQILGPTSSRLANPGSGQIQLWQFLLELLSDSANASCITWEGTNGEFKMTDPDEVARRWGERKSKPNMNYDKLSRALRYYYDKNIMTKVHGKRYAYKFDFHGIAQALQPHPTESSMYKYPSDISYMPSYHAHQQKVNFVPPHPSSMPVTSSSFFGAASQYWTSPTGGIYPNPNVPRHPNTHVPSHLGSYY
Particulars: protein: recombinant; tags: N-terminal GST; dsDNA, one strand shown. In short, it runs like this: (§1)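 Binding signal is given per hexamer as its read frequency for a factor divided by its frequency in the tag-only sample. GST-fused human transcription factors were expressed in yeast, captured on glutathione beads, barcoded with DNA and pooled with that sample, then incubated with 200 nmole of a 16-mer random double-stranded DNA library in Tris/NaCl/DTT/glycerol buffer for 30 min at room temperature. The pools were then washed, crosslinked, proximity-ligated, amplified by PCR and sequenced on an Illumina NextSeq500.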

Test [2] deals with T2, ELK1 (Homo sapiens, UniProt P19419 1-428).
T2 sequence: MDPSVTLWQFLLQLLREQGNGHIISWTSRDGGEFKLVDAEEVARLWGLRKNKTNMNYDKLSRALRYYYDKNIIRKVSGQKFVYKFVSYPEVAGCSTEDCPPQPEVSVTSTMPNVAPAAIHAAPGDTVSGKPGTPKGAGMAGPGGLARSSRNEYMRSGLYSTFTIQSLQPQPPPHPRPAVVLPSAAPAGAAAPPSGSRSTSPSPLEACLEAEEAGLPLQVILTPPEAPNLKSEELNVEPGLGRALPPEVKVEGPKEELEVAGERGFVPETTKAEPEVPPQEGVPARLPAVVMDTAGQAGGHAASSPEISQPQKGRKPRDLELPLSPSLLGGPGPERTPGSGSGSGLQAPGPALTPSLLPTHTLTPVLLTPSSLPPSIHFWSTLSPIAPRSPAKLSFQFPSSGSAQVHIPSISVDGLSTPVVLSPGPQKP
Particulars: protein: recombinant; tags: N-terminal GST; dsDNA, one strand shown. In short, it runs like this: as §1

Test [3] has as its target T3, GABPA (Homo sapiens, UniProt Q06546 1-454).
T3 sequence: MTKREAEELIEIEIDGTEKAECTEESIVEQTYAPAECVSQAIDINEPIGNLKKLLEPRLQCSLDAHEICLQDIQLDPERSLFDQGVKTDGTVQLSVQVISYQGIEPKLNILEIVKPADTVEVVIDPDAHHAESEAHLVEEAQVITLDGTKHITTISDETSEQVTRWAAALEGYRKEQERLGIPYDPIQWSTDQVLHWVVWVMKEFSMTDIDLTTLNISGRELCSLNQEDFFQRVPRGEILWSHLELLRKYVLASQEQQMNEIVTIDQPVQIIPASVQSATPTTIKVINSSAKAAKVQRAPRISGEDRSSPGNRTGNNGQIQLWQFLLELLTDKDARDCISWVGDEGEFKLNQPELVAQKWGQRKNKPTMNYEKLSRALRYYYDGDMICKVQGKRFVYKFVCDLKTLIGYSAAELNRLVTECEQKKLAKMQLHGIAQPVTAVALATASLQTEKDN
Particulars: protein: recombinant; tags: N-terminal GST; dsDNA, one strand shown. In outline:
as §1

For test [4], the target named is T4, ERG (Homo sapiens, UniProt P11308 1-479).
T4 sequence: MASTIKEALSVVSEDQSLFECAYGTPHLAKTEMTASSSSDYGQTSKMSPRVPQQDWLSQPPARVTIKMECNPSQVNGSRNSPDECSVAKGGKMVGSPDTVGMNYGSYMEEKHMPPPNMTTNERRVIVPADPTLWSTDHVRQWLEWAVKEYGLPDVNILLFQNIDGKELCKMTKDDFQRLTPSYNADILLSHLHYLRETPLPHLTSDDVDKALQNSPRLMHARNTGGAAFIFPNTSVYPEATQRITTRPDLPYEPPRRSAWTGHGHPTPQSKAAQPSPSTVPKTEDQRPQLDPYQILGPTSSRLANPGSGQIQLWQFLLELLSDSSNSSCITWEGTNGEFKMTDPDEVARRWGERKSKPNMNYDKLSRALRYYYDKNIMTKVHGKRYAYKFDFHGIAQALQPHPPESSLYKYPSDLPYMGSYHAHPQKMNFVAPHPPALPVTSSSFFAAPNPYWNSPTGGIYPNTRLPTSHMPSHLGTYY
Particulars: protein: recombinant; tags: N-terminal GST; dsDNA, one strand shown. In outline: as §1

The target of test [5] is ELF1 (Homo sapiens, UniProt P32519 1-619). Particulars: protein: recombinant; tags: N-terminal GST; dsDNA, one strand shown. In short, it runs like this:
as §1

For test [6], the target named is T5, EHF (Homo sapiens, UniProt Q9NZC4 1-300).
T5 sequence: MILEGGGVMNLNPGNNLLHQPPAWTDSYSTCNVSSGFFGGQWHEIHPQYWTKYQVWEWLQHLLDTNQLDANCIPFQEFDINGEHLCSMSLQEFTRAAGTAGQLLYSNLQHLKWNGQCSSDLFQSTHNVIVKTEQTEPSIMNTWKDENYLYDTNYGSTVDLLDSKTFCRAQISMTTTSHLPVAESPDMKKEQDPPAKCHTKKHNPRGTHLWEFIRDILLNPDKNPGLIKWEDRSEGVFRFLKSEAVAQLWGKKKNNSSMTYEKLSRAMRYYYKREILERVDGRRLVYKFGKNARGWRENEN
Particulars: protein: recombinant; tags: N-terminal GST; dsDNA, one strand shown. In outline: as §1

Test [7] deals with SPI1 (Homo sapiens, UniProt P17947 1-270). Particulars: protein: recombinant; tags: N-terminal GST; dsDNA, one strand shown. In outline: as §1
Test [8] concerns the target SPIB (Homo sapiens, UniProt Q01892 1-262). Particulars: protein: recombinant; tags: N-terminal GST; dsDNA, one strand shown. In short, it runs like this:
as §1

Test [9] deals with T6, ELK3 (Homo sapiens, UniProt P41970 1-407).
T6 sequence: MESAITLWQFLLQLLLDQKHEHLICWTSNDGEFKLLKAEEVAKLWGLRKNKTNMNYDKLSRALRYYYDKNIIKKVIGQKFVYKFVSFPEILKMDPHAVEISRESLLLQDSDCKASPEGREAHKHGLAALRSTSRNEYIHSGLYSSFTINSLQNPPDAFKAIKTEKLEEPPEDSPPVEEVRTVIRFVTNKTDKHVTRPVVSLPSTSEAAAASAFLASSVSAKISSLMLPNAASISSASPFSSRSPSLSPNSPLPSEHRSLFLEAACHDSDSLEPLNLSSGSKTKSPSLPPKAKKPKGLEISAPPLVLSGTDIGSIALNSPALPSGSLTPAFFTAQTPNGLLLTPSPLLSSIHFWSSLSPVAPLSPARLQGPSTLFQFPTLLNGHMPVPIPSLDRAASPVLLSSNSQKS
Particulars: protein: recombinant; tags: N-terminal GST; dsDNA, one strand shown. In short, it runs like this: as §1

The target of test [10] is T7, FEV (Homo sapiens, UniProt Q99581 1-238).
T7 sequence: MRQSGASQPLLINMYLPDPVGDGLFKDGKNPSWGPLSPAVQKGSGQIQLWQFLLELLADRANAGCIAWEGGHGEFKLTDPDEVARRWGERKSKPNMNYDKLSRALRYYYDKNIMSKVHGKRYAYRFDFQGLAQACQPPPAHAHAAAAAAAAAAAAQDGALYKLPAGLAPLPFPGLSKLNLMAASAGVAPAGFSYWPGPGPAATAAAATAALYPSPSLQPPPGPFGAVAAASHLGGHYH
Particulars: protein: recombinant; tags: N-terminal GST; dsDNA, one strand shown. In outline:
as §1

Test [11] has as its target ETV5 (Homo sapiens, UniProt P41161 1-510). Particulars: protein: recombinant; tags: N-terminal GST; dsDNA, one strand shown. In short, it runs like this:
as §1

For test [12], the target named is HSF1 (Homo sapiens, UniProt Q00613 1-529). Particulars: protein: recombinant; tags: N-terminal GST; chain copies: 3; dsDNA, one strand shown. In outline:
as §1

Test [13] addresses T8, SPIC (Homo sapiens, UniProt Q8N5J4 1-248).
T8 sequence: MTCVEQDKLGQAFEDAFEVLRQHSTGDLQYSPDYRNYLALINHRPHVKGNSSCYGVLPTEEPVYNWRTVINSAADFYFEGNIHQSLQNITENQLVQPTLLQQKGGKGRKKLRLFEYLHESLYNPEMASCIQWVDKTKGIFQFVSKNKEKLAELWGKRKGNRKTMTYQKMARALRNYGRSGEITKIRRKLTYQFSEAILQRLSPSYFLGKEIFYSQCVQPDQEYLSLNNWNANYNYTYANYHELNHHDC
Particulars: protein: recombinant; tags: N-terminal GST; dsDNA, one strand shown. In short, it runs like this:
as §1

In test [14] the target is ELF4 (Homo sapiens, UniProt Q99607 1-663). Particulars: protein: recombinant; tags: N-terminal GST; dsDNA, one strand shown. In short, it runs like this:
as §1

Test [15] deals with T9, ELK4 (Homo sapiens, UniProt P28324-2 1-405).
T9 sequence: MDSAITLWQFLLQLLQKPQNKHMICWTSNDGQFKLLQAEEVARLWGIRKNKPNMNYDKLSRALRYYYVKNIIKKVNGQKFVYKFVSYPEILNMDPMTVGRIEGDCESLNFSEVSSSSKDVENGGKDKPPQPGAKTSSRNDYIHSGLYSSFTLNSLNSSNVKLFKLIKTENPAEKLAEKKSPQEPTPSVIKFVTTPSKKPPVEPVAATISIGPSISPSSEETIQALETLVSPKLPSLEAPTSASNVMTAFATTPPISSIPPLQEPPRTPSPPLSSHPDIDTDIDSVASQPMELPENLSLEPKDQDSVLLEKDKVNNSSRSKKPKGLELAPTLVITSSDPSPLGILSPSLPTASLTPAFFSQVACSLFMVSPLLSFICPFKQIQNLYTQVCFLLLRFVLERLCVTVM
Particulars: protein: recombinant; tags: N-terminal GST; dsDNA, one strand shown. In short, it runs like this:
as §1

For test [16], the target named is T10, ETV2 (Homo sapiens, UniProt O00321 1-342).
T10 sequence: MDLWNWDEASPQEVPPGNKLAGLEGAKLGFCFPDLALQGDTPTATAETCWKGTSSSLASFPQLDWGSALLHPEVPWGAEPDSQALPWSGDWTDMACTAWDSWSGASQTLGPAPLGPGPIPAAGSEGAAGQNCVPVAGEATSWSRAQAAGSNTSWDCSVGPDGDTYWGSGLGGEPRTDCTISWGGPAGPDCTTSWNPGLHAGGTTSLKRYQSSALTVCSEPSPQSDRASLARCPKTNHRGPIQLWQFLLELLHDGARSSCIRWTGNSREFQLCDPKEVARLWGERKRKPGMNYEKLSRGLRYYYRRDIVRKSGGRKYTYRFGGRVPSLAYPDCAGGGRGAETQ
Particulars: protein: recombinant; tags: N-terminal GST; dsDNA, one strand shown. In short, it runs like this:
as §1

In test [17] the target is T11, ELF3 (Homo sapiens, UniProt P78545 1-371).
T11 sequence: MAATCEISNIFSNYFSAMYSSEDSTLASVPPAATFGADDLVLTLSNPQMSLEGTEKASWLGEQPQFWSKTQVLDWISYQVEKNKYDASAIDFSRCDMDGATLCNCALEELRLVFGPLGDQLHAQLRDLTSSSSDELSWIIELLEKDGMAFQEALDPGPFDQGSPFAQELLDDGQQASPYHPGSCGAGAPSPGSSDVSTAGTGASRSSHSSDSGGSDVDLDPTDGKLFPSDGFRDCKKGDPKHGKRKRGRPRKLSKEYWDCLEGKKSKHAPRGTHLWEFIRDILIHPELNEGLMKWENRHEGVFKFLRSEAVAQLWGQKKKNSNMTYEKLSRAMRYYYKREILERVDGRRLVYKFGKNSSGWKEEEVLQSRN
Particulars: protein: recombinant; tags: N-terminal GST; dsDNA, one strand shown. In outline:
as §1

In test [18] the target is CRX (Homo sapiens, UniProt O43186 1-299). Particulars: protein: recombinant; tags: N-terminal GST; dsDNA, one strand shown. In outline: as §1
Sequence of CRX (O43186 whole entry): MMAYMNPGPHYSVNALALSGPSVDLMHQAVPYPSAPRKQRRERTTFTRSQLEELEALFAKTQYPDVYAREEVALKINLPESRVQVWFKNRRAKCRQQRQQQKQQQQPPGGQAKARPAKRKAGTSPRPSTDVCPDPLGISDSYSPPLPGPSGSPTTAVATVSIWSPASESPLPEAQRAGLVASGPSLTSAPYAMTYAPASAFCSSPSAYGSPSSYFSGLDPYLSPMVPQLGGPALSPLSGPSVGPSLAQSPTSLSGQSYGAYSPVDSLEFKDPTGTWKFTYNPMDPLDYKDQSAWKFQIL
Test [19] addresses ETV1 (Homo sapiens, UniProt P50549 1-477). Particulars: protein: recombinant; tags: N-terminal GST; dsDNA, one strand shown. In outline: as §1

Sequence of HSF1 (Q00613 whole entry): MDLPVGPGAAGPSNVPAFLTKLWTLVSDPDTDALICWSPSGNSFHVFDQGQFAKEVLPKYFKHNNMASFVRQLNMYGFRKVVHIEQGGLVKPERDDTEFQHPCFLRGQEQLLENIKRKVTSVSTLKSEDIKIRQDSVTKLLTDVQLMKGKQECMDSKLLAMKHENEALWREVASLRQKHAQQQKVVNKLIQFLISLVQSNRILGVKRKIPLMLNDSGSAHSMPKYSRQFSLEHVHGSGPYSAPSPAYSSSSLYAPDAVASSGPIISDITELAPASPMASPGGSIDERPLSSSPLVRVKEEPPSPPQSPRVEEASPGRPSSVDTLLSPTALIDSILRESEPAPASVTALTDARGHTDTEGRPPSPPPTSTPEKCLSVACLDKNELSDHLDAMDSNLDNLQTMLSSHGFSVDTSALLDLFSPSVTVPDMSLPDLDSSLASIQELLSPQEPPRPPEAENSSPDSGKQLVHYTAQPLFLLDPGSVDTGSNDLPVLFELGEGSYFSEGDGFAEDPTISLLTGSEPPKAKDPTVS
Sequence of SPIB (Q01892 whole entry): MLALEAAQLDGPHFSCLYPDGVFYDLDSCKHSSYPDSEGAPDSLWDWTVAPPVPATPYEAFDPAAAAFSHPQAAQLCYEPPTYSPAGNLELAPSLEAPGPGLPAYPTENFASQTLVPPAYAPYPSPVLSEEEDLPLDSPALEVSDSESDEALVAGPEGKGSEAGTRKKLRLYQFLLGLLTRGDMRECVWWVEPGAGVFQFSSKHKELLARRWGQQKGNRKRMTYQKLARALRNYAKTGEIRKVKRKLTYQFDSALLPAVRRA
Sequence of ELF1 (P32519 whole entry): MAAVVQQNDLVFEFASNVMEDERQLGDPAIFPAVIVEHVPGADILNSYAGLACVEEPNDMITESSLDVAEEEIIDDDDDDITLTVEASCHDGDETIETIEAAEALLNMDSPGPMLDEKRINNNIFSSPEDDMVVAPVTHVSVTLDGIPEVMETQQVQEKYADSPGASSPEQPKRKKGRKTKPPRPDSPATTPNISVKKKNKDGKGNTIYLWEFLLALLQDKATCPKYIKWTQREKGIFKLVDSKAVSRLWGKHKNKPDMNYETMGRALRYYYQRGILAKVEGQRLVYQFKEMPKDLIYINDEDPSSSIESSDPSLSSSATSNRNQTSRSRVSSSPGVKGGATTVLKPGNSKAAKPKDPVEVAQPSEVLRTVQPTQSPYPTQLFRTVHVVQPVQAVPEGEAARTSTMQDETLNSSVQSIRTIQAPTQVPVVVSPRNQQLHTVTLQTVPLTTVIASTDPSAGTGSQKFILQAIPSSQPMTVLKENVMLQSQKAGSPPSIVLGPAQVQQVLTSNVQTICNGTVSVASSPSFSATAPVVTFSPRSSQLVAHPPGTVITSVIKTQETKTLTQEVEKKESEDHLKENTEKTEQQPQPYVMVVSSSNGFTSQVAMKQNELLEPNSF
Sequence of ETV1 (P50549 whole entry): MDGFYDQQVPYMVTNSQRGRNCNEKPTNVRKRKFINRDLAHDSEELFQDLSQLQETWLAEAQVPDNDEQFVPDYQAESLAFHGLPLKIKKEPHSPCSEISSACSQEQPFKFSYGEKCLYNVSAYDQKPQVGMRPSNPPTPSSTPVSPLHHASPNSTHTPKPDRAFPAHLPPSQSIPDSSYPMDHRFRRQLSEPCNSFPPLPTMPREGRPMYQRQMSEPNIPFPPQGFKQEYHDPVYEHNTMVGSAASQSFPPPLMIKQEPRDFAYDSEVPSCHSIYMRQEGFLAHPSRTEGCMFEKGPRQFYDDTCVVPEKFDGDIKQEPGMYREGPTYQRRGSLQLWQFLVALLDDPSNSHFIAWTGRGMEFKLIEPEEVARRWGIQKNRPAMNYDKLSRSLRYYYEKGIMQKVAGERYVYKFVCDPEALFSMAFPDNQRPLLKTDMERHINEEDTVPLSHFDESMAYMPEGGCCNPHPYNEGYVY
Sequence of ETV5 (P41161 whole entry): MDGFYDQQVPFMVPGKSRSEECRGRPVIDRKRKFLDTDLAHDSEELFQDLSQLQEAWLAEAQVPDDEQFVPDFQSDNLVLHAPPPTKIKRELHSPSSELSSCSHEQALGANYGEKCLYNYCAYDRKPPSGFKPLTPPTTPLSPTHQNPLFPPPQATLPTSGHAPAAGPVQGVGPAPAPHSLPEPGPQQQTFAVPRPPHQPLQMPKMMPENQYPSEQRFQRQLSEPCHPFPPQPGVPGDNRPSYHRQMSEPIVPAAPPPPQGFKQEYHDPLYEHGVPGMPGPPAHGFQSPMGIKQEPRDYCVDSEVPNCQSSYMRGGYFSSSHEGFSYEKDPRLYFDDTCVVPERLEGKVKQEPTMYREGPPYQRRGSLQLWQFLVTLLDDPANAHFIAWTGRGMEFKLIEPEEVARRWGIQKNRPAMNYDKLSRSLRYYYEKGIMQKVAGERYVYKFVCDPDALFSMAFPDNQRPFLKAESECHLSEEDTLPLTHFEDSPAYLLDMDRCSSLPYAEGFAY
Sequence of ELF4 (Q99607 whole entry): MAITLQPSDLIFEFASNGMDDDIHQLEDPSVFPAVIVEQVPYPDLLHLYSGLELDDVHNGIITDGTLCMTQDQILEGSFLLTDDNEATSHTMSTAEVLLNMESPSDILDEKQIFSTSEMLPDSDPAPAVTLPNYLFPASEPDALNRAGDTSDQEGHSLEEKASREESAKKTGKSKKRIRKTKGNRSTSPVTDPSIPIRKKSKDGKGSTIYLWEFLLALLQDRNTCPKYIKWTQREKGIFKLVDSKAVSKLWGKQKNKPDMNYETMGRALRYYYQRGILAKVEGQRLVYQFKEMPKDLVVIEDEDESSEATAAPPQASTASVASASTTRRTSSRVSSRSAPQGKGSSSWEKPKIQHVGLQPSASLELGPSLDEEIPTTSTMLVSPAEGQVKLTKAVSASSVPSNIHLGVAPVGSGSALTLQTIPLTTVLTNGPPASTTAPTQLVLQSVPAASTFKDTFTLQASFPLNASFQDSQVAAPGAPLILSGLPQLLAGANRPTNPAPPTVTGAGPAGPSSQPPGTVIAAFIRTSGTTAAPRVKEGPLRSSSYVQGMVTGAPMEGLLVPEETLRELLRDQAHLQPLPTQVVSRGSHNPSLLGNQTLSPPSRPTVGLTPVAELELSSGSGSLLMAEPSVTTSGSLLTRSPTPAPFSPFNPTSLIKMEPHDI

With CCTCAA, the binding signal in test [1] is 1.47 fold enrichment (6-mer frequency, TF over GST control); in test [2], 1.32 fold enrichment (6-mer frequency, TF over GST control); in test [3], 1.46 fold enrichment (6-mer frequency, TF over GST control); in test [4], 1.26 fold enrichment (6-mer frequency, TF over GST control); in [5], 1.32 fold enrichment (6-mer frequency, TF over GST control); in test [6], 1.39 fold enrichment (6-mer frequency, TF over GST control). The binding signal is 1.55 fold enrichment (6-mer frequency, TF over GST control) in test [7]; 1.42 fold enrichment (6-mer frequency, TF over GST control) in [8]; 1.44 fold enrichment (6-mer frequency, TF over GST control) in [9]; 1.42 fold enrichment (6-mer frequency, TF over GST control) in [10]; 1.42 fold enrichment (6-mer frequency, TF over GST control) in [11]; 1.2 fold enrichment (6-mer frequency, TF over GST control) in test [12]. The binding signal in test [13] was 1.46 fold enrichment (6-mer frequency, TF over GST control); in test [14], 1.38 fold enrichment (6-mer frequency, TF over GST control); in [15], 1.35 fold enrichment (6-mer frequency, TF over GST control); in test [16] it was 1.61 fold enrichment (6-mer frequency, TF over GST control); in [17], 1.54 fold enrichment (6-mer frequency, TF over GST control); in [18], 1.15 fold enrichment (6-mer frequency, TF over GST control). Besides, in [19], the binding signal is 1.42 fold enrichment (6-mer frequency, TF over GST control).

The record behind these values is paper PMC7862700, “An all-to-all approach to the identification of sequence-specific readers for epigenetic DNA modifications on cytosine”.
